Data as given in PubChem BioAssay (Tox21).
Records with an inconclusive call do not appear. Where a call stands in place of a potency, no number is given. Activity calls are given as the source filed them. The call rests on the fitted dose curve; in most records, active means well fitted cell-killing curve with a large enough effect in the repeat runs; inconclusive means weak or mixed curves, or effect the other way; inactive means flat fitted curve, though single readings scatter.

Test: qHTS assay to identify small molecule agonists of the sonic hedgehog signaling (Shh) pathway - cell viability counter screen (AID 1259366); further: nearly all actives have a fitted effect of over 50% in size
Conditions: NIH/3T3 Gli1-Luc viability, CellTiter-Fluor, 24 h; series mostly up to 92.4 µM
Text: National Center for Advancing Translational Sciences [NCATS]
NIH Chemical Genomics Center [NCGC]
U.S. Environmental Protection Agency [EPA]
National Institutes of Environmental Health Sciences [NIEHS]
National Toxicology Program [NTP]
U.S. Food and Drug Administration [FDA]
The sonic hedgehog (Shh) pathway is essential for normal embryonic development. Dysregulation of the Shh pathway can cause severe developmental defects in organs. Therefore chemicals that interfere with the pathway are potential developmental toxicants. A cell line designated 3T3Gli1-Luc (DMB/OARSA/CFSAN/FDA, Laurel, MD), a NIH/3T3 derived clone containing stably integrated Gli1-Luc reporter is used to detect chemical interference of the Shh pathway, by changes in the expression of the firefly Luc gene under the control of the Gli1 transcriptional response element. This cell line was used to screen Tox21 libraries for identifying and prioritizing the potential developmental toxicants that interfere Shh pathway. The cytotoxicity of the compounds was tested in parallel by measuring the cell viability using CellTiter-Fluor assay system (Promega, Madison, WI) in the same wells.
Tox21 Assay Protocol Summary:
3T3 Gli1-Luc cells were dispensed at 2,000 per well in 5uL of culture medium into white solid bottom 1536-well plates (Greiner Bio-One, Monroe, NC) using a Multidrop Combi (Thermo Scientific, Waltham, MA) dispenser. The assay plates were incubated at 37 C and 5% CO2 for 4hr, and then 23nL of compounds dissolved in DMSO and positive control were transferred using a Pintool station (Wako, San Diego, CA). The assay plates were incubated at 37C and 5% CO2 for 24hr. For viability read, after 23hr of compound treatment, 1uL of CellTiter-Fluor reagent (Promega Corporation, Madison, WI) was added to each well of the assay plates using Flying Reagent Dispenser (FRD, Aurora Discovery, San Diego, CA) and incubated the assay plates at 37C for 1hr. The fluorescence signal was quantified using a ViewLux plate reader (Perkin Elmer, Shelton, CT).
Potency means the concentration at half of the fitted maximal effect.

Row | Structure (SMILES) | Potency | viability change, negative = cytotoxic
1 | O=C1NCCN1 | inactive | 
2 | O=C(O)c1cccc(O)c1 | inactive | 
3 | Oc1cc(O)c(Cl)cc1Cl | inactive | 
4 | CC(COc1ccc(C(C)(C)C)cc1)OS(=O)OCCCl (stereo not given) | inactive | 
5 | CCCCCCCCCCOS(=O)(=O)O | inactive | 
6 | Brc1cc(-c2ccc(Br)c(Br)c2Br)cc(Br)c1Br | inactive | 
7 | CC(=N\O)/C(C)=N/O | inactive | 
8 | CC(C)=CC=O | inactive | 
9 | CN1Cc2cc(C(=O)N3CCC(C4CCNCC4)CC3)ccc2N[C@@H](CC(=O)O)C1=O | inactive | 
10 | CC1=C(C=O)C(C)(C)CCC1 | inactive | 
11 | Oc1ccc(Nc2ccccc2)cc1 | inactive | 
12 | O=c1[nH]c2ccc(S(=O)CCN3CCC(Cc4ccc(F)cc4)CC3)cc2o1 (stereo not given) | inactive | 
13 | O=C(C(=O)c1ccccc1)c1ccccc1 | inactive | 
14 | CCn1cc(C(=O)O)c(=O)c2cc(F)c(N3CCNCC3)nc21 | inactive | 
15 | CCc1nn(CCCN2CCN(c3cccc(Cl)c3)CC2)c(=O)n1CCOc1ccccc1 | inactive | 
16 | O=C(CCC1CCN(Cc2ccccc2)CC1)c1ccc2c(c1)NCCCC2 | inactive | 
17 | CCC(Cc1ccccc1)(C(=O)c1ccc(N2CCOCC2)cc1)N(C)C (stereo not given) | inactive | 
18 | Cc1cc2nc3ccc(=[N+](C)C)cc-3sc2cc1N | 9.44 µM (active) | 
19 | CCCCCCCCCCCC[N+](C)(C)CCCS(=O)(=O)[O-] | inactive | 
20 | Nc1nc(Cl)nc2c1ncn2[C@@H]1O[C@H](CO)[C@@H](O)[C@@H]1F | inactive | 

Row | Structure (SMILES) | Potency | viability change, negative = cytotoxic
21 | COC(OC)(C(=O)c1ccccc1)c1ccccc1 | inactive | 
22 | CCCCCCCC/C=C\CCCCCCCC(=O)OC(CO)CO | inactive | 
23 | O=C(O)c1c(O)c(-c2ccccc2)nc2ccccc12 | inactive | 
24 | CCCOC(=O)c1ccc(N)cc1 | inactive | 
25 | Fc1c(F)c(F)c(Br)c(F)c1F | inactive | 
26 | CC(C)C(OC(=O)c1ccccc1)C(C)(C)COC(=O)c1ccccc1 (stereo not given) | inactive | 
27 | Cc1oc(C)c(C(=O)Nc2ccccc2)c1C | inactive | 
28 | CC(C)CCCC(=O)O | inactive | 
29 | CC(C)(O)c1ccccc1CC[C@@H](SCC1(CC(=O)O)CC1)c1cccc(/C=C/c2ccc3ccc(Cl)cc3n2)c1 | inactive | 
30 | CC(=O)[C@H]1CC[C@H]2[C@@H]3C[C@H](C)C4=CC(=O)CC[C@]4(C)[C@H]3[C@@H](O)C[C@]12C | inactive | 
31 | CCC(C(=O)OCCN(CC)CC)c1ccccc1 (stereo not given) | inactive | 
32 | Cc1cc(O)c2c(O)c3c(O)cccc3cc2c1 | inactive | 
33 | CCN(Cc1cccc(S(=O)(=O)O)c1)c1ccc(C(=C2C=CC(=[N+](CC)Cc3cccc(S(=O)(=O)[O-])c3)C=C2)c2ccccc2)cc1 | inactive | 
34 | O=C(O)c1ccc(CO)o1 | inactive | 
35 | COC(=O)[C@@H]1CC2=CC(=O)CC[C@]2(C)[C@@]23O[C@@H]2C[C@@]2(C)[C@@H](CC[C@@]24CCC(=O)O4)[C@H]13 | inactive | 
36 | CCCC(=O)O[C@]1(C(=O)COC(=O)CC)CC[C@H]2[C@@H]3CCC4=CC(=O)CC[C@]4(C)[C@H]3[C@@H](O)C[C@@]21C |  | 2.28% [at 19 µM] (inactive)
37 | CCCCCCCCCCCCCCC[C@H](O)[C@@H](N)CO | inactive | 
38 | Cc1ccnc2ccccc12 | inactive | 
39 | CC(=O)OCC(=O)[C@@]12OC(C)(C)O[C@@H]1C[C@H]1[C@@H]3C[C@H](F)C4=CC(=O)C=C[C@]4(C)[C@@]3(F)[C@@H](O)C[C@@]12C | inactive | 
40 | Cc1ccc(S(=O)(=O)NC2CCCCC2)cc1 | inactive | 
